Data reported in the supplement of paper PMC11732987, “Enantioselective OTUD7B fragment discovery through chemoproteomics screening and high-throughput optimisation” (Communications Chemistry, 2025).
Values without a mark were called inactive.

biological target: T1, BAP1 (UniProt Q92560); assay: log2 ratio of Biotin-Ahx-Ub-VS probe labelling (fragment/DMSO); higher = less target engagement (more negative = stronger competition), active = hit call of the paper (q ≤ 0.05, log2 ratio ≤ -1); conditions: compound concentration: 200 uM; treatment time: 3 h
T1 sequence (whole entry): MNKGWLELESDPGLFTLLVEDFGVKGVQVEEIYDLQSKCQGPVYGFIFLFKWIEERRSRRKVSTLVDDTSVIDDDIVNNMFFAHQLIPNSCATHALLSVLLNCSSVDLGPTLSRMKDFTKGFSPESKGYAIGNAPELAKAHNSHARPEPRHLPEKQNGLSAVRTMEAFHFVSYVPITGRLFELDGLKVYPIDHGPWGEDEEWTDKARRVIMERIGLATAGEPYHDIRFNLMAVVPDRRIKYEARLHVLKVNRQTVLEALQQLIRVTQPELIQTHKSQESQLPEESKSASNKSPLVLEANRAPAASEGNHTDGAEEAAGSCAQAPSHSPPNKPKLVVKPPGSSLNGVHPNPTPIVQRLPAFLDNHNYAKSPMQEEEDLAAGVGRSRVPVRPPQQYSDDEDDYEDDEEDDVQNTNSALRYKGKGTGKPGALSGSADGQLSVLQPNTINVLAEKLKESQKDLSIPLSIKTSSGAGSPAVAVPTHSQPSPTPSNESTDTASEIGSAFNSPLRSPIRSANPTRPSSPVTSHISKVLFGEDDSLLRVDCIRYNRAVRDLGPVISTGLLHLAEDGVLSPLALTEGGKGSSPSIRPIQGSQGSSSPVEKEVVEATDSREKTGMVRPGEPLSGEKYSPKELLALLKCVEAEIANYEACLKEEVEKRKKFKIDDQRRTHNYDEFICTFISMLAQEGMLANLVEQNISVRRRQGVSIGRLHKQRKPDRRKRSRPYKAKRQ
How it was run: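 Using Biotin-Ahx-Ub-VS at 0.5 µM final for 1 h, DUBs were labelled in HEK293T lysate (495 µg per sample) that had first been treated in triplicate with fragment at 200 µM or vehicle for 3 h. NeutrAvidin enrichment, LysC and trypsin digestion and diaPASEF LC-MS/MS followed. Spectronaut label-free quantities were global-median-normalised. Values are average log2 fragment/vehicle ratios by unpaired t-test, using proteins with ≥2 unique peptides.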

Question: How did the “log2 ratio of Biotin-Ahx-Ub-VS probe labelling” value (from here on “log2 ratio”) turn out when CC(NC(=O)CCl)c1cnn(C2CC2)c1 (stereo not given) was run?
Answer: -2.22 (active)

Question: For Cc1nc(-c2cccc(NC(=O)CCl)c2)cs1, which “log2 ratio” value is on record?
Answer: -3.5 (active)

Question: Cn1cc(CN(Cc2ccc(Cl)cc2)C(=O)CCl)cn1 was tested. Which “log2 ratio” value did it give?
Answer: -0.944

Question: With O=C(CCl)NCc1cccc(F)c1 as the molecule, how does the “log2 ratio” value read?
Answer: -2.76 (active)

Question: With CC(=O)C1CCCCN1C(=O)CCl (stereo not given) as the molecule, how does the “log2 ratio” value read?
Answer: -0.0781

Question: CC(NC(=O)CCl)c1cc2n(n1)CCCC2.Cl (stereo not given) was tested. Which “log2 ratio” value did it give?
Answer: -1.36 (active)

Question: For CCN(C(=O)CCl)C1CCCCC1, which “log2 ratio” value is on record?
Answer: 0.174

Question: With O=C(CCl)Nc1ccccc1C(F)(F)F as the molecule, how does the “log2 ratio” value read?
Answer: -2.61 (active)

Question: For Cc1ccc(-c2nnc(C)[nH]2)c(NC(=O)CCl)c1, which “log2 ratio” value is on record?
Answer: -4.24 (active)

Question: For O=C(CCl)NC1CCC(C(F)(F)F)CC1 (stereo not given), which “log2 ratio” value is on record?
Answer: -1.11 (active)

Question: With Cc1ccc(C)c(NC(=O)CCl)c1 as the molecule, how does the “log2 ratio” value read?
Answer: -3.51 (active)

Question: For CC(O)CC1CCN(C(=O)CCl)CC1 (stereo not given), which “log2 ratio” value is on record?
Answer: -0.221

Question: How did the “log2 ratio” value turn out when Cc1c(NC(=O)CCl)c(=O)n(-c2ccccc2)n1C was run?
Answer: -1.12 (active)

Question: For Cc1ncc2c(n1)CCN(C(=O)CCl)C2, which “log2 ratio” value is on record?
Answer: -0.39

Question: How did the “log2 ratio” value turn out when Cc1conc1C1CN(C(=O)CCl)C1 was run?
Answer: -1.76 (active)

Question: Which “log2 ratio” value does the source give for Cc1ccc(CC(NC(=O)CCl)c2ccccn2)cc1.Cl (stereo not given) here?
Answer: -0.525

Question: Which “log2 ratio” value does the source give for O=C(CCl)N1CCC(c2nc3ccccc3o2)CC1 here?
Answer: -1.64 (active)

Question: How did the “log2 ratio” value turn out when Cc1cc(C2CCCN2C(=O)CCl)nn1C.Cl (stereo not given) was run?
Answer: -0.0558

Question: O=C(CCl)Nc1cc2c(cc1Cl)OCCO2 was tested. Which “log2 ratio” value did it give?
Answer: -3.65 (active)

Question: For O=C(CCl)N1CCC(C(O)c2ccc(F)cc2)CC1 (stereo not given), which “log2 ratio” value is on record?
Answer: -0.334

Question: Which “log2 ratio” value does the source give for Cc1nc(CN2CCCN(C(=O)CCl)CC2)no1.Cl here?
Answer: 0.234

Question: Cc1cccn2cc(CCNC(=O)CCl)nc12.Cl was tested. Which “log2 ratio” value did it give?
Answer: -0.597

Question: O=C(CCl)N1CCOC(CCc2ccccc2)C1 (stereo not given) was tested. Which “log2 ratio” value did it give?
Answer: -1.1 (active)

Question: O=C(CCl)N1CCOCCC1c1ccccc1 (stereo not given) was tested. Which “log2 ratio” value did it give?
Answer: -0.446

Question: O=C(CCl)N[C@H]1CC[C@@H](CO)CC1 was tested. Which “log2 ratio” value did it give?
Answer: -1.34 (active)

Question: For O=C(CCl)N1CCOC2(CCC2)CC1, which “log2 ratio” value is on record?
Answer: -0.305

Question: CC(NC(=O)CCl)c1ccc2[nH]ncc2c1 (stereo not given) was tested. Which “log2 ratio” value did it give?
Answer: -3.42 (active)

Question: CN(C)C(=O)c1ccc(CNC(=O)CCl)cc1 was tested. Which “log2 ratio” value did it give?
Answer: -2.84 (active)

Question: For Cc1cnc2[nH]cc(CCNC(=O)CCl)c2c1, which “log2 ratio” value is on record?
Answer: -1 (active)

Question: For Cl.Cn1nccc1C(NC(=O)CCl)c1ccccc1 (stereo not given), which “log2 ratio” value is on record?
Answer: -4.27 (active)

Question: How did the “log2 ratio” value turn out when Cc1cccc(NC(=O)CCl)c1C was run?
Answer: -3.21 (active)

Question: For Cc1nnc(C(NC(=O)CCl)c2ccccc2)n1C (stereo not given), which “log2 ratio” value is on record?
Answer: 0.428

Question: How did the “log2 ratio” value turn out when O=C(CCl)NC1CCC2(CC1)OCCO2 was run?
Answer: -0.944

Question: With Cc1cccc2nc(CCNC(=O)CCl)cn12.Cl as the molecule, how does the “log2 ratio” value read?
Answer: -0.904

Question: For N#Cc1ccc(Cl)cc1NC(=O)CCl, which “log2 ratio” value is on record?
Answer: -4.1 (active)
